Data: PubChem BioAssay AID1259311 (ICCB-Longwood Screening Facility, Harvard Medical School, 2017)
Among all 330,000 compounds or so, about 1,100 (0.33%) were called active. Rule as the data show it: active = inhibition above about 85%; inactive = the rest. The entries come from a sample that favours actives as a whole.

Assay: growth inhibition of S. aureus RN4220, primary screen, OD600 (AID 1259311);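 also: plate controls were untreated cells for no effect and reference antibiotic for full effect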
Conditions: OD600, 16 h, stronger effect = higher value

Compound | inhibition
CCOC(=O)C1=C(c2ccc(OC)cc2)C(=O)c2ccccc2C1=O | 96.9% (active)
Cc1c(NC(=O)C(=O)C=C(O)c2ccccc2)c(=O)n(-c2ccccc2)n1C | -0.817% (inactive)
CCOc1cc(C=NO)ccc1OCc1ccccc1F | 7.66% (inactive)
COc1ccc2c(c1)OC(O)(C(F)(F)C(F)F)CC2=O (configuration not stated) | 99.2% (active)
COc1ccc(C(=O)Nc2cccc(/C=C(/CCC(=O)O)c3nc4ccccc4s3)c2)cc1 | 19.7% (inactive)
COc1cccc(C2=CC(=O)CC(c3ccc4c(c3)OCO4)C2)c1OC (configuration not stated) | 4.85% (inactive)
O=C(O)CCC(=NNc1ncc(C(F)(F)F)cc1Cl)C(=O)O | 4.71% (inactive)
Cc1cc(C(=O)NN=Cc2ccncc2)c(C)o1 | -0.256% (inactive)
O=C1CCC(O)CCN1CCC(Sc1ccccc1)c1ccccc1 (configuration not stated) | 10.9% (inactive)
N#CC(=NNc1ccc(Cl)cc1)C(=N)N1CCCCC1 | -2.55% (inactive)
CCCCCCCCn1c2c(c(=N)c3c1CCC3)CCCC2 | 100% (active)
Cc1cc(C)n(C(=O)C(C#N)=NNc2cc(Cl)cc(Cl)c2)n1 | 99.6% (active)
COc1ccccc1C=NNC(=O)CO | 5.18% (inactive)
COc1ccccc1NC(=S)N1CCN(c2ccc(F)cc2)CC1 | 3.36% (inactive)
CC(C)c1ccc2c(c1)c(SC(C)(C)C)c(CC(C)(C)C(=O)O)n2Cc1ccc(Cl)cc1 | 100% (active)
Nc1nonc1-n1nnc(C(=O)NN=Cc2ccncc2)c1CN1CCCCC1 | 1.52% (inactive)
CCN(CC)c1ccc(C(=O)c2cnc(N=CN(C)C)s2)cc1 | 8.12% (inactive)
COC(=O)[C@@]1(Cc2ccc(OC)cc2)C2c3cc(C(=O)N4CCCC4)n(CCSCCO)c3CC2CN1C(=O)c1ccccc1 (some centres not stated) | 3.17% (inactive)
CCNc1nc(NCC)nc(NN=Cc2ccc(O)c(OC)c2)n1 | 4.03% (inactive)
CC(=NNC(=O)CNc1ccccc1)c1ccccc1 | 0.316% (inactive)
O=C(NN=Cc1cccc(OCC(=O)N2CCCC2)c1)C(=O)Nc1ccccc1F | 5.07% (inactive)
Nc1nonc1C(=O)NN=Cc1ccc([N+](=O)[O-])o1 | 21.6% (inactive)
O=C1CS/C(=N/N=Cc2ccncc2)N1 | 2.12% (inactive)
O=C(NN=Cc1ccc(F)cc1)c1ccc(F)cc1 | 4.01% (inactive)
N#CC1=C(SCc2ccc(C#N)cc2)N=C(N)C(c2nc(-c3ccccc3)cs2)C12CCCCC2 (configuration not stated) | 98.3% (active)
COc1cc(C(=O)NN=Cc2cn(Cc3cccc(F)c3)c3ccccc23)ccc1O | -2.54% (inactive)
COc1ccc(CNC(=O)CCN2C(=O)c3ccccc3C2=O)cc1 | 0.137% (inactive)
